Source: PubChem BioAssay AID1159580 (chemical genetic matrix, 2015)
Screen size: about 5,500 compounds; about 2,000 (36%) were called active. About 18% were inconclusive and are not listed. Rule as the data show it: active = normalized growth mostly below about 0.91 (no sharp cut-off); inconclusive = no clear call, values can overlap the other calls; inactive = mostly above about 0.92. The list shows a part of the results.

Test: chemical genetic growth profiling, strain panel (AID 1159580);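 also: tested at 20 µM; growth read once vehicle control cultures reached saturation at 30 °C; 1 = growth at the plate median or of vehicle wells; lower values mean less growth of the strain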
Conditions: S. cerevisiae deletion strains, growth OD

Measured: normalized growth

O=C1CC(c2ccc(O)c(O)c2)Oc2cc(O)cc(O)c21 (stereo unspecified)
inactive: locus YAL021C, strain ccr4, stronger effect = lower value 0.989 | locus YAL026C, strain drs2, stronger effect = lower value 1 | locus YAL030W, strain snc1, stronger effect = lower value 0.994 | locus YBL061C, strain skt5, stronger effect = lower value 0.984 | locus YBR009C, strain hhf1, stronger effect = lower value 1.01 | locus YBR023C, strain chs3, stronger effect = lower value 0.987 | locus YBR171W, strain sec66, stronger effect = lower value 0.993 | locus YBR231C, strain swc5, stronger effect = lower value 0.958 | locus YBR279W, strain paf1, stronger effect = lower value 1.01 | locus YCL011C, strain gbp2, stronger effect = lower value 1 | locus YCL016C, strain dcc1, stronger effect = lower value 1.01 | locus YCL061C, strain MRC1, stronger effect = lower value 0.989 | locus YCL069W, strain vba3, stronger effect = lower value 1.01 | locus YCR088W, strain abp1, stronger effect = lower value 0.999 | locus YDL005C, strain med2, stronger effect = lower value 0.977 | locus YDL040C, strain nat1, stronger effect = lower value 1.01 | locus YDR001C, strain nth1, stronger effect = lower value 1.01 | locus YDR069C, strain doa4, stronger effect = lower value 0.958 | locus YDR137W, strain rgp1, stronger effect = lower value 0.995 | locus YDR159W, strain sac3, stronger effect = lower value 0.995 | locus YDR195W, strain ref2 0.983 | locus YDR297W, strain sur2, stronger effect = lower value 1.01 | locus YDR334W, strain swr1, stronger effect = lower value 1.01 | locus YDR335W, strain msn5, stronger effect = lower value 0.994 | locus YDR392W, strain spt3, stronger effect = lower value 0.967 | locus YEL003W, strain gim4, stronger effect = lower value 0.994 | locus YEL037C, strain rad23, stronger effect = lower value 0.986 | locus YEL061C, strain CIN8 (second series), stronger effect = lower value 1.01 | locus YER015W, strain faa2, stronger effect = lower value 0.996 | locus YER016W, strain bim1, stronger effect = lower value 0.992 | locus YER111C, strain swi4, stronger effect = lower value 0.99 | locus YER155C, strain BEM2 (second series), stronger effect = lower value 0.984 | locus YFR010W, strain ubp6, stronger effect = lower value 0.97 | locus YGL167C, strain pmr1, stronger effect = lower value 0.991 | locus YGL173C, strain kem1, stronger effect = lower value 0.987 | locus YGL227W, strain vid30, stronger effect = lower value 1 | locus YGL240W, strain doc1, stronger effect = lower value 1.02 | locus YGL253W, strain hxk2, stronger effect = lower value 1.01 | locus YHR013C, strain ard1, stronger effect = lower value 0.974 | locus YHR027C, strain rpn1, stronger effect = lower value 1.01 | locus YHR142W, strain chs7, stronger effect = lower value 0.969 | locus YJL092W, strain hpr5, stronger effect = lower value 1 | locus YJL095W, strain BCK1 (second series), stronger effect = lower value 1 | locus YJL115W, strain asf1, stronger effect = lower value 1 | locus YJL129C, strain trk1, stronger effect = lower value 0.999 | locus YJL154C, strain vps35, stronger effect = lower value 1.02 | locus YJL164C, strain tpk1, stronger effect = lower value 0.973 | locus YJL166W, strain qcr8, stronger effect = lower value 1.01 | locus YKL160W, strain elf1, stronger effect = lower value 0.975 | locus YKR026C, strain gcn3, stronger effect = lower value 1.02 | locus YKR091W, strain srl3, stronger effect = lower value 0.994 | locus YLL001W, strain dnm1, stronger effect = lower value 0.992 | locus YLL026W, stronger effect = lower value 1 | locus YLL041C, strain sdh2, stronger effect = lower value 0.997 | locus YLR027C, strain aat2, stronger effect = lower value 1.01 | locus YLR221C, strain rsa3, stronger effect = lower value 0.998 | locus YLR258W, strain gsy2, stronger effect = lower value 0.992 | locus YLR262C, strain YPT6 (second series), stronger effect = lower value 1.01 | locus YLR320W, strain mms22, stronger effect = lower value 0.98 | locus YLR342W, strain FKS1, stronger effect = lower value 0.993 | locus YLR357W, strain rsc2, stronger effect = lower value 0.966 | locus YLR370C, strain arc18, stronger effect = lower value 1.01 | locus YLR384C, strain iki3, stronger effect = lower value 1.01 | locus YML120C, strain ndi1, stronger effect = lower value 1 | locus YMR058W, strain fet3, stronger effect = lower value 0.969 | locus YMR125W, strain sto1, stronger effect = lower value 0.995 | locus YMR129W, stronger effect = lower value 1 | locus YMR205C, strain PFK2, stronger effect = lower value 1 | locus YMR231W, strain pep5, stronger effect = lower value 0.996 | locus YNL071W, strain lat1, stronger effect = lower value 0.998 | locus YNL209W, strain ssb2, stronger effect = lower value 1 | locus YNL248C, strain rpa49, stronger effect = lower value 0.989 | locus YNL322C, strain KRE1 (second series), stronger effect = lower value 0.997 | locus YNR049C, strain mso1, stronger effect = lower value 1 | locus YOR001W, strain rrp6, stronger effect = lower value 0.997 | locus YOR070C, strain gyp1, stronger effect = lower value 0.992 | locus YOR080W, strain dia2, stronger effect = lower value 0.984 | locus YOR083W, strain WHI5, stronger effect = lower value 0.951 | locus YOR106W, strain vam3, stronger effect = lower value 0.984 | locus YOR265W, strain rbl2, stronger effect = lower value 1 | locus YOR270C, strain vph1, stronger effect = lower value 1.08 | locus YOR290C, strain snf2, stronger effect = lower value 0.995 | locus YPL051W, strain arl3, stronger effect = lower value 0.975 | locus YPL078C, strain atp4, stronger effect = lower value 0.991 | locus YPL106C, strain sse1, stronger effect = lower value 0.993 | locus YPL240C, strain hsp82, stronger effect = lower value 1.01
